From PubChem BioAssay (EPA / NIEHS)
Values joined by “and” are separate entries in the source; they are usually repeats but may differ in a detail not shown here. Equal entries are not always repeated. Inconclusive results are not listed. A structure can be active in one record and inactive in another. Active and inactive are the calls of the source. The calls were made as follows: active = hit-call score of the fitted dose curve at least 0.9, where 1 is the maximum; inconclusive = response in the unintended direction; inactive = score below 0.9.

Target: human CYP2J2, CYP2J2 (gene 1573) (UniProt P51589)
Experiment: NVS_ADME_hCYP2J2: NovaScreen (NVS) CYP450-related Enzyme Activity (ADME) Assay for human CYP2J2 (AID 2283106)
Description: NVS_ADME_hCYP2J2 is a biochemical, single-readout assay that uses extracted gene-proteins in a cell-free assay. Measurements were taken 1 hour after chemical dosing in a 96-well plate.NVS_ADME_hCYP2J2 is one of one assay component(s) measured or calculated from the NVS_ADME_hCYP2J2 assay. It is designed to make measurements of enzyme activity, a form of enzyme reporter, as detected with fluorescence intensity signals by Fluorescence technology.Data from the assay component NVS_ADME_hCYP2J2 was analyzed into 1 assay endpoint. This assay endpoint, NVS_ADME_hCYP2J2, was analyzed in the positive analysis fitting direction relative to Acetonitrile as the negative control and baseline of activity. Using a type of enzyme reporter, loss-of-signal activity can be used to understand changes in the enzymatic activity as they relate to the gene CYP2J2. Furthermore, this assay endpoint can be referred to as a primary readout, because this assay has produced multiple assay endpoints where this one serves a enzymatic activity function. To generalize the intended target to other relatable targets, this assay endpoint is annotated to the cyp intended target family, where the subfamily is xenobiotic metabolism.
Binding assays used specific radioligands (tritiated, iodinated) with non-radioactive competitive displacement ligands in agonist or antagonist protocols (as indicated) and various reference compounds and inhibitors to titrate specific binding to receptors and transporters. Most enzyme assays (CYPs, kinases, phosphatases, proteases, HDACs) used recombinant protein and specific substrates (fluorescence mostly, some colorimetric and radioactive) and inhibitors, followed by a biochemical separation of substrate and product. All assays for the biochemical HTS were initially run in duplicate at a single concentration (10 uM for CYP450 assays and 25 uM for all others). Assay-chemical combinations meeting a pre-defined threshold (e.g., 30% inhibition and other criteria defined below) were then run in singleton concentration-response format with maximum concentration of 20 uM for CYPs and 50 uM for all others. Each assay was run with positive and negative controls, and concurrent controls on every plate. The follow-up (secondary) screen tested active chemical-pairs in concentration series, as well as a few additional assays not tested in the primary screen, some selected negative inactives, and several cases re-run in the concentration series for confirmatory purposes.

Chain of human CYP2J2, CYP2J2 (gene 1573) (P51589 whole entry, looked up): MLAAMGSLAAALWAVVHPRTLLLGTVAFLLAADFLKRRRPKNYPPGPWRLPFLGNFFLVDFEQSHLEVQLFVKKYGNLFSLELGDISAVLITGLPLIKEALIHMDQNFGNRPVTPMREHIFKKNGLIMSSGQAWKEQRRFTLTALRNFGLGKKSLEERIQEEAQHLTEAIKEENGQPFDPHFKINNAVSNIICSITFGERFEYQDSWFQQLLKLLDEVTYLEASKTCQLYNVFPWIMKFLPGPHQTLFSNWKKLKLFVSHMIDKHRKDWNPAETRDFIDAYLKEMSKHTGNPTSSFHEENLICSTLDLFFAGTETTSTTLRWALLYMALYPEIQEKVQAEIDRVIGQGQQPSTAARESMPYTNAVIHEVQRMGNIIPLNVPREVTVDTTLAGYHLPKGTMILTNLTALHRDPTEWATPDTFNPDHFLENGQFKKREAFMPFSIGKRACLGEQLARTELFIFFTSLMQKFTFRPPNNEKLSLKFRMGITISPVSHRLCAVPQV

| Structure (SMILES) | outcome | AC50 |
| --- | --- | --- |
| CCOC(=O)NCCOc1ccc(Oc2ccccc2)cc1 | inactive |  |
| CCSC(=O)N(CC(C)C)CC(C)C |  | 1.4 µM (active) |
| Oc1ccc(C(c2ccc(O)cc2)C(Cl)(Cl)Cl)cc1 |  | 2.99 µM (active) |
| CC(C)(c1ccc(O)cc1)c1ccc(O)cc1 |  | 4.93 µM (active) |
| CCCCOCCOCCOCc1cc2c(cc1CCC)OCO2 |  | 0.116 µM (active) |
| C#CCOC(=O)[C@@H](C)Oc1ccc(Oc2ncc(Cl)cc2F)cc1 |  | 0.189 µM (active) |
| O=c1c(-c2ccc(O)cc2)coc2cc(O)cc(O)c12 |  | 979 nM (active) and 1.06 µM (active) and 443 nM (active) |
| Cc1nn(C)c(Oc2ccccc2)c1C=NOCc1ccc(C(=O)OC(C)(C)C)cc1 |  | 5.24 µM (active) |
| C=CCOC(Cn1ccnc1)c1ccc(Cl)cc1Cl (centres undefined) |  | 0.166 µM (active) |
| C[C@]12CC[C@@H]3c4ccc(O)cc4CC[C@H]3[C@@H]1CC[C@@H]2O | inactive |  |
| CCN(CC)CCOc1ccc(C(=C(Cl)c2ccccc2)c2ccccc2)cc1 | inactive | 4.08 µM (active) and 7.21 µM (active) |
| N#CSCSc1nc2ccccc2s1 |  | 0.466 µM (active) |
| C#C[C@]1(O)CC[C@H]2[C@@H]3CCc4cc(O)ccc4[C@H]3CC[C@@]21C |  | 878 nM (active) and 2.68 µM (active) and 672 nM (active) |
